# ± gives the standard deviation.
# B1: H2A 11-23 R A Kac A Kac T R S S R A G L (peptide)
# chain: RAKAKTRSSRAGL
# B2: H2A 11-23 R A Kac A Kac Tph R S S R A G L (peptide)
# chain: RAKAKTRSSRAGL
# B3: H2A 11-23 R A K A K Tph R S S R A G L (peptide)
# chain: RAKAKTRSSRAGL
# B4: H2B 1-13 P E P A K S A P A P K K G (peptide)
# chain: PEPAKSAPAPKKG
# B5: H2A 11-23 R A K A Kac Tph R S S R A G L (peptide)
# chain: RAKAKTRSSRAGL
# Tests used:
# Assay in all cases: peptide microarray binding signal (635 nm), min-max normalized on array (fraction of array maximum); higher = stronger binding
# [1] = target: T1, HaloTag-ATRX ADD domain (163-292)
# T1 chain: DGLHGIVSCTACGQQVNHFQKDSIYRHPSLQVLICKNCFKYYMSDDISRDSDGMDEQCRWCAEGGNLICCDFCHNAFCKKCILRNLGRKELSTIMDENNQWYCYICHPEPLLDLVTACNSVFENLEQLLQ
# Description: (§1)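 Histone 13-mer peptides were synthesized as cellulose conjugates with a C-terminal 20-atom PEG linker and printed in triplicate on nitrocellulose. The sequence given is the unmodified backbone; PTMs (Kme1/2/3, Kac, Sph/Tph, Rme/Rme2a/Rme2s, Rcit) are listed in the label and the 'peptide modifications' condition. Slides were probed at 4 °C for 1 h with biotin-labelled (HQ)5-HaloTag reader fusions (ATRX-ADD, ING2-PHD) then streptavidin-Alexa647, or with rabbit histone antibodies then anti-rabbit Alexa647. The mean 635 nm signal of the triplicate spots was scaled 0-1 between the lowest and highest values on each array.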
# [2] = target: HaloTag-ING2 PHD (mouse Ing2 200-280)
# Description: as §1
# [3] = target: anti-H3K4me3 antibody ab8580
# Description: as §1
# [4] = target: anti-H3K9me3 antibody ab8898
# Description: as §1
# [5] = peptide region: H2A 11-23, peptide modifications: H2AK13ac H2AK15ac, binder concentration: 1:2,000 dilution
# [6] = peptide region: H2A 11-23, peptide modifications: H2AK13ac H2AK15ac, binder concentration: 1:10,000 dilution
# [7] = peptide region: H2A 11-23, peptide modifications: H2AK13ac H2AK15ac H2AT16ph, binder concentration: 1:2,000 dilution
# [8] = peptide region: H2A 11-23, peptide modifications: H2AK13ac H2AK15ac H2AT16ph, binder concentration: 1:10,000 dilution
# [9] = peptide region: H2A 11-23, peptide modifications: H2AT16ph, binder concentration: 1:2,000 dilution
# [10] = peptide region: H2A 11-23, peptide modifications: H2AT16ph, binder concentration: 1:10,000 dilution
# [11] = peptide region: H2B 1-13, binder concentration: 1:2,000 dilution
# [12] = peptide region: H2B 1-13, binder concentration: 1:10,000 dilution
# [13] = peptide region: H2A 11-23, peptide modifications: H2AK15ac H2AT16ph, binder concentration: 1:2,000 dilution
# [14] = peptide region: H2A 11-23, peptide modifications: H2AK15ac H2AT16ph, binder concentration: 1:10,000 dilution
binder,measurement,setting,value
B1,peptide microarray binding signal,"[1]; peptide region: H2A 11-23, peptide modifications: H2AK13ac H2AK15ac, binder concentration: 50 nM",0.00307 ± 8.1e-05
same,peptide microarray binding signal,"[1]; peptide region: H2A 11-23, peptide modifications: H2AK13ac H2AK15ac, binder concentration: 500 nM",0.00481 ± 0.00022
same,peptide microarray binding signal,"[2]; peptide region: H2A 11-23, peptide modifications: H2AK13ac H2AK15ac, binder concentration: 10 nM",0.0034 ± 8e-05
same,peptide microarray binding signal,"[2]; peptide region: H2A 11-23, peptide modifications: H2AK13ac H2AK15ac, binder concentration: 100 nM",0.00227 ± 5.8e-05
same,peptide microarray binding signal,[3]; [5],0.000359 ± 1.5e-05
same,peptide microarray binding signal,[3]; [6],0.000628 ± 6.7e-06
same,peptide microarray binding signal,[4]; [5],0.000529 ± 5.7e-05
same,peptide microarray binding signal,[4]; [6],0.000577 ± 1.6e-05
B2,peptide microarray binding signal,"[1]; peptide region: H2A 11-23, peptide modifications: H2AK13ac H2AK15ac H2AT16ph, binder concentration: 50 nM",0.0063 ± 0.00011
same,peptide microarray binding signal,"[1]; peptide region: H2A 11-23, peptide modifications: H2AK13ac H2AK15ac H2AT16ph, binder concentration: 500 nM",0.0115 ± 0.00047
same,peptide microarray binding signal,"[2]; peptide region: H2A 11-23, peptide modifications: H2AK13ac H2AK15ac H2AT16ph, binder concentration: 10 nM",0.01009 ± 7e-05
same,peptide microarray binding signal,"[2]; peptide region: H2A 11-23, peptide modifications: H2AK13ac H2AK15ac H2AT16ph, binder concentration: 100 nM",0.0109 ± 0.00022
same,peptide microarray binding signal,[3]; [7],0.001265 ± 1e-05
same,peptide microarray binding signal,[3]; [8],0.00297 ± 7.6e-05
same,peptide microarray binding signal,[4]; [7],0.00107 ± 7.3e-05
same,peptide microarray binding signal,[4]; [8],0.00179 ± 3.4e-05
B3,peptide microarray binding signal,"[1]; peptide region: H2A 11-23, peptide modifications: H2AT16ph, binder concentration: 50 nM",0.0047 ± 9.3e-05
same,peptide microarray binding signal,"[1]; peptide region: H2A 11-23, peptide modifications: H2AT16ph, binder concentration: 500 nM",0.00824 ± 0.00034
same,peptide microarray binding signal,"[2]; peptide region: H2A 11-23, peptide modifications: H2AT16ph, binder concentration: 10 nM",0.00364
same,peptide microarray binding signal,"[2]; peptide region: H2A 11-23, peptide modifications: H2AT16ph, binder concentration: 100 nM",0.00794 ± 0.00055
same,peptide microarray binding signal,[3]; [9],0.000472 ± 1.2e-05
same,peptide microarray binding signal,[3]; [10],0.000913
same,peptide microarray binding signal,[4]; [9],0.000347 ± 7e-06
same,peptide microarray binding signal,[4]; [10],0.000807 ± 1.5e-05
B4,peptide microarray binding signal,"[1]; peptide region: H2B 1-13, binder concentration: 50 nM",0.00715 ± 0.00022
same,peptide microarray binding signal,"[1]; peptide region: H2B 1-13, binder concentration: 500 nM",0.00119 ± 0.0002
same,peptide microarray binding signal,"[2]; peptide region: H2B 1-13, binder concentration: 10 nM",0.00197 ± 0.00013
same,peptide microarray binding signal,"[2]; peptide region: H2B 1-13, binder concentration: 100 nM",0.00149 ± 7.7e-05
same,peptide microarray binding signal,[3]; [11],9.44e-05 ± 1e-06
same,peptide microarray binding signal,[3]; [12],0.000342 ± 7.5e-06
same,peptide microarray binding signal,[4]; [11],0.000257 ± 2.6e-05
same,peptide microarray binding signal,[4]; [12],0.000807 ± 2.9e-05
B5,peptide microarray binding signal,"[1]; peptide region: H2A 11-23, peptide modifications: H2AK15ac H2AT16ph, binder concentration: 50 nM",0.006489 ± 4.3e-05
same,peptide microarray binding signal,"[1]; peptide region: H2A 11-23, peptide modifications: H2AK15ac H2AT16ph, binder concentration: 500 nM",0.0117 ± 0.00031
same,peptide microarray binding signal,"[2]; peptide region: H2A 11-23, peptide modifications: H2AK15ac H2AT16ph, binder concentration: 10 nM",0.00722 ± 0.0003
same,peptide microarray binding signal,"[2]; peptide region: H2A 11-23, peptide modifications: H2AK15ac H2AT16ph, binder concentration: 100 nM",0.0188 ± 0.00091
same,peptide microarray binding signal,[3]; [13],0.000925 ± 7.2e-05
same,peptide microarray binding signal,[3]; [14],0.00103 ± 2.8e-05
same,peptide microarray binding signal,[4]; [13],0.000513 ± 2.1e-05
same,peptide microarray binding signal,[4]; [14],0.000923 ± 2.5e-05
